Most compounds without a hit are left out; they make up all but 2.1% or so of the library.
APP transl inh: inhibitors of APP translation via 5'UTR reporter, primary screen, APP 5'UTR luciferase, SH-SY5Y cells; SH-SY5Y APP 5'UTR-luciferase reporter, luminescence; inhibition, % at 2 µM; hit rate 0.82% among 190,000; AID 1285, 2008;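 active = inhibition above a set limit, derived from the sample mean plus 3 SD, cut at about 45% in these data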
aSyn 5UTR inh: MLPCN primary screen, SNCA 5' untranslated region; alpha-synuclein 5'UTR reporter, inhibitor activity; inhibition, % (tested at 7.5 µM); hit rate 0.82% among 300,000; AID 1813, 2009; in the data active = inhibition above about 60%;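 also: H4 neuroglioblastoma cells stably carrying SNCA 5'UTR luciferase fusion; 0% = DMSO wells and 100% = positive control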
IEC-6 cytotox: cytotoxicity in IEC-6 intestinal epithelial cells, primary screen, cytotoxicity control for KLF5 inhibitor project, cell-based, luminescence | IEC-6 cytotoxicity, luminescence viability | inhibition, % at 5 µM | hit rate 0.78% among 290,000 | AID 1825, 2009; in the data active = inhibition above about 22%;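 also: 0% = plate median of test compound wells and 100% = cytotoxic reference compound wells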
BaF3 tox: parental Ba/F3 cell viability inhibition, counter-screen for JAK2V617F inhibitor project, murine pro-B, CellTiter-Glo luminescence. inhibition, % at 5.6 µM. AID 1486, 2009. CellTiter-Glo ATP luminescence. hit rate 1.1% among 220,000;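 active = inhibition above a per-campaign cutoff, the mean inhibition of all tested compounds plus 3 SD, cut at about 27% in these data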;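 also: 0% = DMSO wells and 100% = JAK Inhibitor I control wells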
Ba/F3 V617F tox: reduced viability of JAK2V617F-dependent Ba/F3 cells, primary screen, JAK2V617F inhibitor project, cell-based, Ba/F3 EpoR-JAK2V617F, luminescence. ATP luminescence. inhibition, % at 5.6 µM. hit rate 1.1% among 220,000;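 active = inhibition above the campaign mean plus 3 SD over all tested compounds, cut at about 24% in these data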;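 also: cytokine-independent growth of Ba/F3 cells driven by EpoR plus mutant JAK2; 0% = DMSO-treated cells and 100% = JAK inhibitor I control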
KLF5 inhibitor: KLF5 expression inhibitors, primary screen, DLD-1 cells, luminescence; DLD-1 KLF5 promoter-luciferase reporter; inhibition, % at 5 µM; hit rate 0.23% among 290,000;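 active = inhibition above a per-plate limit of that plate's mean compound inhibition plus 3 SD, cut at about 60% in these data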;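 also: 0% = DMSO wells and 100% = LY294002 at 200 µM; higher means less KLF5 promoter-driven luciferase light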
The depositor's hits bear a star; ? = inconclusive; nt = not tested or not shown; ! = a repeat was not active.

SMILES	APP transl inh	aSyn 5UTR inh	IEC-6 cytotox	BaF3 tox	Ba/F3 V617F tox	KLF5 inhibitor
CCOc1ccc(-c2nc(CSCC(=O)NC3CC3)c(C)o2)cc1	nt	31	6	nt	nt	28
CC(=O)N1CCC(=NNC(=O)c2cccs2)CC1	-117	-115	9	53*	15	-134
COc1ccc(O)c(/C=N/NC(=O)c2c(C)nnn2-c2nonc2N)c1	41	64*	4	1	-2	-16
CCn1c(CNc2ccc(F)cc2)nnc1SCCN1CCCCC1	-7	0	-2	93*	-3	-17
Cc1cc([N+](=O)[O-])ccc1NC(=O)/C=C/c1cccs1	-43	-158	-6	10	-2	-46
COc1ccc(CCN2CCCn3c2nc2c3c(=O)n(CC(N)=O)c(=O)n2C)cc1OC	nt	-1	-6	nt	nt	-36
Cn1c(=O)oc2cc(S(=O)(=O)N3CCCC(C(=O)Nc4ccccn4)C3)ccc21 (centres undefined)	-3	4	0	10	-2	5
CN1CCN(C(=O)C2CC(=O)N(c3ccc(Cl)cc3)C2)CC1 (centres undefined)	nt	2	-2	nt	nt	-9
COc1ccc(Cc2[nH]n3c(=O)cc(C(C)C)nc3c2-c2ccccc2)cc1	13	72*	4	4	3	13
O=C(CN1C(=O)/C(=C\C=C\c2ccccc2)SC1=S)Nc1ccc(F)cc1	-11	-41	0	4	2	11
COc1cccc2sc(Nc3nc(-c4cc5ccccc5oc4=O)cs3)nc12	91*	12	6	2	-3	4
Cc1csc(NC(=O)c2cn3ccccc3n2)n1	-68	82*	10	12	10	50
CCCOC(c1ccccc1)(c1ccc(C(F)(F)F)cc1)C(Oc1nc(C)cc(C)n1)C(=O)O (centres undefined)	nt	?	2	nt	nt	70*
Cc1ccc(NC(=O)c2ccccc2)cc1	-97	-164	-8	4	0	-127
COc1ccc(C(O)(CC(C)C)C(CN2CCOCC2)c2ccccc2)cc1 (centres undefined)	nt	66*	-14	nt	nt	20
CCCOc1ccc2cc(-c3ccccn3)c(=O)oc2c1	-123	77*	4	4	2	-7
Cc1ccc(-n2nc(C)c3c(C)c(CCC(=O)Nc4ccc(CN5CCCC5)cc4)c(C)nc32)cc1	nt	104*	1	3	2	-34
CCN1CCN(Cc2ccc(NC(=O)c3ccc(C)c(NC(=O)N4CCNC4=O)c3)cc2C(F)(F)F)CC1	nt	66*!	4	nt	nt	-23
COCCCN1C(=O)C(=O)/C(=C(/O)c2ccc(S(=O)(=O)N3CCCCC3)cc2)C1c1ccc(O)cc1 (centres undefined)	nt	-6	6	nt	nt	-20
Cc1cc(-c2ccccc2)cc(-c2ccccc2)[n+]1C	-4	nt	4	68*	73*	-6
CC1CCN(c2nc3ccc(C(=O)NCCCN4CCCCC4C)cc3s2)CC1 (centres undefined)	nt	-277	18	nt	nt	5
Cc1ccc(C)c(-c2nc3cc(N)ccc3o2)c1	22	63*	3	12	5	-63
Cc1ccc(NC(=O)c2c(C(F)(F)F)nn(C)c2SCc2cccc(C(F)(F)F)c2)cc1C	nt	-102	12	48*	43*	8
Cc1ccc(N2C(=O)C3C4C=CC(CC4)C3C2=O)cc1[N+](=O)[O-] (centres undefined)	nt	-5	3	nt	nt	-55
Cc1ccc2nc(NNC(=O)c3ccc4c(c3)OCCO4)sc2c1	-20	-30	9	5	1	-12
SMILES	APP transl inh	aSyn 5UTR inh	IEC-6 cytotox	BaF3 tox	Ba/F3 V617F tox	KLF5 inhibitor
Clc1ccc2nc(-c3ccccn3)c(Nc3ccc4c(c3)OCO4)n2c1	46*	-47	0	5	0	-4
O=C(NCCc1ccccc1F)C1CCCN(c2nc3ccccc3s2)C1 (centres undefined)	nt	-17	6	nt	nt	-28
O=C(CSc1n[nH]c(-c2ccc(Cl)cc2Cl)n1)Nc1ccccn1	38	-1	0	6	0	-23
Cn1cc(C(=O)Nc2ccc(F)c(F)c2)cn1	50*	-18	3	2	-2	-21
CCOc1ccc(S(=O)(=O)N2CCCC(C(=O)NCc3ccncc3)C2)cc1 (centres undefined)	nt	-21	-1	nt	nt	-40
COc1ccc(CC(=O)Oc2cc(C)ccc2C)cc1	nt	-4	-1	nt	nt	-8
COc1ccccc1OC(=O)Cc1cccc2ccccc12	nt	-1	4	nt	nt	-5

Screens as filed in PubChem.
